Data as given in the supplement of paper PMC10338343.
± gives the standard deviation.

Each sequence was assayed on MILI (PIWIL2) piRISC loaded with L1MC piRNA (26 nt) (assay: pre-steady-state target cleavage rate (min^-1); guide: L1MC piRNA 5'p-UAACUAAAUACUAUGCAAGCUGUAGG; MIWI and MILI are mouse PIWI proteins and EfPiwi is from a freshwater sponge; tags in brackets are library labels; higher = faster piRNA-guided slicing of the target). Details: auxiliary factor: 500 nM mouse GTSF1.
Method: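 Cleave-'n-Seq: a library of target RNAs (target site embedded in constant flanks, ACAGCATTCCGCGTTAGTGATATCCG... 5' flank; DNA-blocked outside the site) at 0.1 nM was incubated with 1 nM active mouse MILI or MIWI piRISC (synthetic 5'-monophosphorylated piRNA guide) with or without 500 nM mouse GTSF1 at 33 °C for 1 min to 16 h. Uncleaved targets were sequenced and normalised to non-target controls, and the pooled three trials were fitted to a burst-and-steady-state model to give the pre-steady-state cleavage rate (min^-1; k3 is constrained to at most 1e-4). Sequence is the target site only; target names encode pairing extent (gX:gY) and contiguous / 1-mismatch / 2-mismatch / bulge geometry. Fits with R² ≤ 0 are excluded.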
With UCCUGGAUCUCGUUGCAUAGUAUUUAGUAA the “pre-steady-state target cleavage rate” value was 0.114 ± 0.018.
In the case of UCCUGGAUCACCUUGGAUAGUAUUUAGUUA, the “pre-steady-state target cleavage rate” value is reported as 0.173 ± 0.02.
For UCCUCCUACAGCUUGCAUAGUAUUUUCUUA, the “pre-steady-state target cleavage rate” value was 0.126 ± 0.027.
UCCUCCUACAGCUUGCUUAGUUUUUAGUUA was tested, and the “pre-steady-state target cleavage rate” value was 0.0513 ± 0.01.
For UCCUCCUACAGCUUGCAUAGUAUGUAGUUA, the “pre-steady-state target cleavage rate” value was 0.041 ± 0.015.
In the case of UCCUCCUACAGCUUGCAUAGUAUUUCAGUUA, the “pre-steady-state target cleavage rate” value is reported as 0.463 ± 0.073.
In the case of UCCUGGAUGUCGAUGCAUAGUAGUUUAGUUA, the “pre-steady-state target cleavage rate” value is reported as 0.0201 ± 0.005.
In the case of UCCUGGAUGUGCAUGCAUAGUAUAUAGUUA, the “pre-steady-state target cleavage rate” value is reported as 0.19 ± 0.029.
With UCCUGGAUGUGCUUCGUUAGUAUUUAGUUA the “pre-steady-state target cleavage rate” value was 0.00476 ± 0.0034.
UCCUGGUACAGCUUGCUUAGUAUAUAGUUA was tested, and the “pre-steady-state target cleavage rate” value was 0.197 ± 0.045.
With “UCCUGGAUGUCGUUGCAUAGUAUUUAGUUC [g2:g18:cont:t1C]” the “pre-steady-state target cleavage rate” value was 0.0984 ± 0.01.
In the case of UCCUGGAUGUCCUUGCAUAGUAUUUAGUGUA, the “pre-steady-state target cleavage rate” value is reported as 0.0384 ± 0.012.
For UCCUGGAACAGCUUGCAUAGUACUUAGUUA, the “pre-steady-state target cleavage rate” value was 0.243 ± 0.018.
With UCCUGGAUCAGCUUGCAUAGUGAUUUAGUUA the “pre-steady-state target cleavage rate” value was 0.0194 ± 0.0067.
For UCCUGGAUGUCGAACCAAUGUAUUUAGUUA, the “pre-steady-state target cleavage rate” value was less than 0.0001.
In the case of UCCUGGUACAGUUUGCAUAGUAUUUAGUUA, the “pre-steady-state target cleavage rate” value is reported as 0.254 ± 0.02.
In the case of UCCUGCUACAGCUUGGAUAGUAUUAAGUUA, the “pre-steady-state target cleavage rate” value is reported as 0.198 ± 0.031.
UCCUCCUACAGCUUGGAUAGUAUAUAGUUA was tested, and the “pre-steady-state target cleavage rate” value was 0.195 ± 0.022.
UCCUCCUUCAGCUUGCAAAGUAUUUAGUUA was tested, and the “pre-steady-state target cleavage rate” value was 0.162 ± 0.015.
UCCUGGAUGUCCUUGCAUAGUAUUUGGUUA was tested, and the “pre-steady-state target cleavage rate” value was 0.0891 ± 0.016.

Same assay, conditions: auxiliary factor: none (no GTSF1)
With UCCUGGAUCUCGUUGCAUAGUAUUUAGUAA the “pre-steady-state target cleavage rate” value was 0.003 ± 0.0027.
For UCCUGGAUCACCUUGGAUAGUAUUUAGUUA, the “pre-steady-state target cleavage rate” value was 0.00563 ± 0.0021.
For UCCUCCUACAGCUUGCUUAGUUUUUAGUUA, the “pre-steady-state target cleavage rate” value was 0.00379 ± 0.0023.
UCCUCCUACAGCUUGCAUAGUAUUUCAGUUA was tested, and the “pre-steady-state target cleavage rate” value was 0.0049 ± 0.0029.
For UCCUGGAUGUCGAACGAUAGUAUUUAAGUUA, the “pre-steady-state target cleavage rate” value was less than 0.0001.
UCCUGGAUGUCGAACGUUAGGUAUUUAGUUA was tested, and the “pre-steady-state target cleavage rate” value was less than 0.0001.
In the case of UCCUGGAUGUCGAUCCAUUGUAUUUAGUUA, the “pre-steady-state target cleavage rate” value is reported as less than 0.0001.
UCCUGGAUGUCGAUGCAUAGUAGUUUAGUUA was tested, and the “pre-steady-state target cleavage rate” value was 0.00577 ± 0.0027.
With UCCUGGAUGUGCAUGCAUAGUAUAUAGUUA the “pre-steady-state target cleavage rate” value was 0.00367 ± 0.0031.
For UCCUGGUACAGCUUGCUUAGUAUAUAGUUA, the “pre-steady-state target cleavage rate” value was 0.00855 ± 0.0026.
In the case of UCCUGGAUGUCGAACGAAAGUAUUUAGUAA, the “pre-steady-state target cleavage rate” value is reported as less than 0.0001.
For “UCCUGGAUGUCGUUGCAUAGUAUUUAGUUC [g2:g18:cont:t1C]”, the “pre-steady-state target cleavage rate” value was 0.00738 ± 0.0026.
With UCCUGGAACAGCUUGCAUAGUACUUAGUUA the “pre-steady-state target cleavage rate” value was 0.0101 ± 0.0024.
For UCCUGGAUCAGCUUGCAUAGUGAUUUAGUUA, the “pre-steady-state target cleavage rate” value was 0.00404 ± 0.0022.
In the case of UCCUGGAUGUCGAACCAAUGUAUUUAGUUA, the “pre-steady-state target cleavage rate” value is reported as less than 0.0001.
UCCUGGUACAGUUUGCAUAGUAUUUAGUUA was tested, and the “pre-steady-state target cleavage rate” value was 0.0161 ± 0.005.
In the case of UCCUGCUACAGCUUGGAUAGUAUUAAGUUA, the “pre-steady-state target cleavage rate” value is reported as 0.00579 ± 0.002.
In the case of UCCUCCUACAGCUUGGAUAGUAUAUAGUUA, the “pre-steady-state target cleavage rate” value is reported as 0.0033 ± 0.0023.
UCCUCCUUCAGCUUGCAAAGUAUUUAGUUA was tested, and the “pre-steady-state target cleavage rate” value was 0.00632 ± 0.0021.
For UCCUGGAUGUCCUUGCAUAGUAUUUGGUUA, the “pre-steady-state target cleavage rate” value was 0.00707 ± 0.0022.
